This is a sample that favours compounds with a hit; in the whole collection about 14% have one here.
AID923 – qHTS Assay for Allosteric/Competitive Inhibitors of Caspase-1: Spectroscopic Profiling in AFC Spectral Region; compound fluorescence, AFC spectral region (405/520 nm); Potency, µM (doses to about 57.5 µM), actives largely listed as activators; hit rate 1.1% among 75,000; AID 923, 2007
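Baseline compound fluorescence (AFC region, 405 nm ex/520 nm em) taken from the intercept of kinetic reads with 50 nM caspase-1 and 5 uM Ac-WEHD-AFC; normalized to an on-plate AFC standard curve; compounds titrated up to 57 uM.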
HADH2 inh – HADH2 (human) dehydrogenase inhibition. hit rate 3.4% among 73,000. Potency, µM (top dose mostly 57.1 µM), actives largely listed as inhibitors. Q99714. recombinant HADH2, NADH fluorescence, beta-hydroxybutyryl-CoA; further: nearly all actives have a fitted effect of over 60% in size
Target sequence (Q99714 whole entry, looked up, one chain of several): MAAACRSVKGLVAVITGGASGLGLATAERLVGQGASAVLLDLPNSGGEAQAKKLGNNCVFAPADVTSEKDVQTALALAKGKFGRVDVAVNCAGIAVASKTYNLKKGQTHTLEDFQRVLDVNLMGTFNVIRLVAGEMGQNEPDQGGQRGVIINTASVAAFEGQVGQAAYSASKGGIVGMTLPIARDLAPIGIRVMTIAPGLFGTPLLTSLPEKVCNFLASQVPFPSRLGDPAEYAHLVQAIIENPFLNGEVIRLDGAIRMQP
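Buffer 100 mM Tris-HCl pH 9.0/0.01% Tween-20; HADH2 20 nM; NAD+ 1 mM; beta-hydroxybutyryl-CoA 90 uM (all final). 15 min cpd preincubation, RT.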
HSD17B inh – inhibitors of human HSD17B10 dehydrogenase | recombinant HSD17B10, NADH fluorescence kinetic | Potency, µM (top dose mostly 57.1 µM), most hits filed as inhibitors | hit rate 7.6% among 75,000 | AID 893;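 further: the protocol describes HADH2 (HSD17B10) and not the HSD17B4 of the title; nearly all actives have a fitted effect of over 70% in size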
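Activity followed as NADH fluorescence increase (ex 360, em 450 nm) every 30 seconds for 4 min, using final 90 uM beta-hydroxybutyryl CoA and 1 mM NAD+. Recombinant His-tagged enzyme, 20 nM, pH 9.0 Tris buffer, 15 min compound preincubation.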
A350 fluor – compounds fluorescent in Alexa 350 spectral region | max dye-equivalent concentration, M | Compound autofluorescence, 340/450 nm, Alexa 350 dye-equivalents; hits give high values | AID 590 | hit rate 11% among 59,000; in the data active means max dye-equivalent concentration above about 10 nM; inconclusive means mostly about 1.1 nM to 9.6 nM
CRE Fsk mod – CRE-bla signaling modulation under forskolin stimulation | AID 662 | Potency, µM (titrated, usually from 38.2 µM), hits mostly activators | CHO CRE-bla reporter (cAMP response element driving beta-lactamase), forskolin EC10, beta-lactamase ratio | hit rate 2.5% among 71,000; active means well fitted activation curve with a large enough effect in the signal ratio, with a control signal flat, not every such curve was filed as active; inconclusive means small, poorly fitted or top-dose-only effect, or effect the other way, or a change in a side signal; the % refers to the signal ratio
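Modulation of forskolin-driven signalling is measured in CHO cells carrying a CRE-controlled beta-lactamase reporter. Cells are stimulated with EC10 NKH 477 in the presence of titrated compound for 3 h at 37 °C, then loaded with CCF4 for 2 h at room temperature.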
4-MU autofl – compounds fluorescent in 4-MU spectral region. compound autofluorescence, 340/450 nm, 4-MU equivalents; hits give high values. max dye-equivalent concentration, M. hit rate 11% among 59,000. AID 589; in the data active means max dye-equivalent concentration above about 10 nM; inconclusive means mostly about 1.1 nM to 9.6 nM
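Intrinsic fluorescence at 340/450 nm (ex/em) was read after 15 min at room temperature in pH 8.0, 100 mM Tris. Each compound concentration expressed as 4-MU-equivalent concentration from a six-point 4-MU standard series on each plate.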
Hits are given with their value; - = inactive; ? = inconclusive; . = not tested or not shown; ! = not active in a repeat; [ ] = remark or other dose. Unless noted, the call rests on the fitted dose curve; in most records, active means well fitted curve in the direction sought with a large enough effect; inconclusive means small, poorly fitted or top-dose-only effect, or another doubt; inactive means no such curve, though single readings can be large; an effect the other way counts as inactive or inconclusive.

SMILES | AID923 | HADH2 inh | HSD17B inh | A350 fluor | CRE Fsk mod | 4-MU autofl
CCOc1ccc2[nH]c(=O)c(CN(Cc3ccco3)C(=O)c3cccc(F)c3)cc2c1 | - | - | 20µM | 1.5e-07M | - | 1.1e-07M
CO[C@H]1COC(=O)C/C=C\[C@H](C)[C@H](OC)COC(=O)[C@@H](C)NC(=O)C/C=C\[C@@H]1C | -[11.5 µM] | -[11.4 µM] | -[11.4 µM] | . | . | .
CCCn1c(-c2ccc(F)cc2)nc2c(NCCCN3CCCCC3C)nc(C)nc21 (configuration not stated) | - | - | 32µM | . | - | .
O=c1c(-c2ccc(Br)cc2)coc2c(CN3CCOCC3)c(O)ccc12 | - | - | 32µM | 1.8e-07M | - | 1.4e-07M
CCC/C=C(\CCC)C(NC(=O)c1ccc(C(F)(F)F)cc1)c1ccc(C(F)(F)F)cc1 (configuration not stated) | - | - | - | . | ? | .
COCc1nc2c([nH]1)c(=O)n(C)c(=O)n2CC(C)C | - | - | - | - | 12.6µM! | -
Cc1ccc(C2CC(=O)NC3=C2C(=O)CCC3)cc1Br (configuration not stated) | - | - | - | - | - | -
CCCCCn1c(Sc2nc3ccccc3s2)nc2c1c(=O)[nH]c(=O)n2C | - | - | - | - | 12.6µM | -
C[C@@H](CCc1ccccc1)NC[C@H](O)c1ccc(O)c(C(N)=O)c1 | - | 25.1µM | 12.6µM | 4.36e-08M | - | 4.87e-08M
CC(=O)S[C@@H]1CC2=CC(=O)CC[C@@]2(C)[C@H]2CC[C@]3(C)[C@H](CC[C@@]34CCC(=O)O4)[C@H]12 | - | - | - | - | - | -
O=C1c2c(O)ccc([N+](=O)[O-])c2C(=O)c2c([N+](=O)[O-])ccc(O)c21 | - | - | - | . | ? | .
O=C(CC1CCCC1)NCCc1cn2ccccc2n1 | - | - | 31.6µM | . | - | .
O=C(Nc1ccccc1)N(CCCN1CCOCC1)Cc1ccccc1F | - | - | - | ? | - | ?
CCOC(=O)CSC1=NC(=O)CS1 | - | 12.6µM | - | - | - | -
Cc1nc(NCc2ccccn2)c2ccccc2n1 | - | - | - | - | - | -
CCOC(=O)OCC1OC(c2ccccc2)C=CC1Oc1cccc(N(C)C)c1 (configuration not stated) | -[11.5 µM] | -[11.4 µM] | -[11.4 µM] | . | . | .
C=CC[C@@H]1C=C[C@@H](O/N=C\[C@@H](NS(=O)(=O)c2ccc(C)cc2)[C@H](C)/C=C\CC(=O)OC)[C@@H](CO)O1 | -[11.5 µM] | -[11.4 µM] | ? | . | . | .
COc1cc(O)c(C(=O)O)c(O)c1 | - | . | - | . | . | .
CC(C)c1nc2oc3c(NCC4CCCO4)ncnc3c2c2c1CCC2 (configuration not stated) | - | 31.6µM | 31.6µM | ? | ? | -
CC(=O)COc1cc(C)cc2oc(=O)c(C)c(C)c12 | - | - | 25µM | 3.6e-08M | - | 3.2e-08M
CCOc1cccc(C(=O)Nc2ccc(N3CCN(S(C)(=O)=O)CC3)cc2)c1 | - | - | - | 1.9e-08M | - | 1.5e-08M
CC(C)OC(=O)CCc1nc2ccccc2[nH]c1=O | - | - | 25.1µM | 1.44e-07M | - | 1.3e-07M
COc1cc(-c2nnc(SCC(=O)c3cc(C)n(CC4CCCO4)c3C)o2)cc(OC)c1OC (configuration not stated) | - | - | - | - | 4µM | -
COCC(=O)N1CCC2(CCCN(Cc3ccccc3OC)C2)CC1 | - | - | - | - | - | -
CCCCn1cnc2c(SC)ncnc21 | -[11.5 µM] | -[11.4 µM] | -[11.4 µM] | - | -[7.6 µM] | -
CCN1CCN(C(c2cc3cccc(C)c3[nH]c2=O)c2nnnn2Cc2ccccc2)CC1 (configuration not stated) | - | - | - | 4.58e-08M | - | 3.84e-08M
COc1ccc(C(=O)N2CCC3(CCCN(CC(C)C)C3)CC2)cc1 | - | - | - | - | - | -
O=C(Nc1ccc(F)cc1)N(CCCN1CCOCC1)Cc1cc2cc3c(cc2[nH]c1=O)OCO3 | - | ? | 31.6µM | 2.06e-07M | ? | 2.72e-07M
O=C(NCc1ccco1)c1ccccc1NS(=O)(=O)c1ccc2c(c1)OCCO2 | - | 31.6µM | 31.6µM | ? | - | ?

Source: PubChem BioAssay (National Center for Advancing Translational Sciences (NCATS))
